Drawing on PubChem BioAssay, this text covers z-score for 16 compounds.

Calls of active or inactive are those of the source.

Experiment [1] is described as follows: compound effects on lung adenocarcinoma cell viability – A549, calcein-AM fluorescence, 48 h, basal, profiling panel (AID 1162). To be noted: higher = more signal.
Experiment [2] is described as follows: compound effects on differentiated 3T3-L1 adipocyte viability – cell-based, 3T3-L1 adipocytes, calcein-AM fluorescence, 48 h, basal, profiling panel (AID 1163). To be noted: 3T3-L1 adipocytes viability, higher = more signal.
The nature of experiment [3]: compound effects on hepatocellular carcinoma cell viability – HepG2, calcein-AM fluorescence, 48 h, basal, profiling panel (AID 1164). To be noted: higher = more signal.
Experiment [4] can be described thus: compound effects on multiple myeloma cell viability – MM1S, calcein-AM fluorescence, 48 h, basal, profiling panel (AID 1165).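 Note: viability of MM1S multiple myeloma cells under basal unstimulated conditions.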 The note with it: higher = more signal.
The nature of experiment [5]: calcein-AM signal in unstimulated myeloma cells – cell-based, calcein-AM fluorescence, 48 h, PK04 Diversity Set, profiling panel (AID 1166).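 Note: cells grown under basal conditions without added stimulus.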 The note with it: RPMI8226 myeloma viability, higher = more signal.
A short description of experiment [6]: JC-1 mitochondrial signal, unstimulated HepG2 cells – cell-based, JC-1 fluorescence, 24 h, 100 nL compound, profiling panel (AID 1167). To be noted: HepG2 mitochondrial potential, higher = more signal.
Experiment [7] in a line: JC-1 mitochondrial signal, unstimulated adipocytes – cell-based, JC-1 fluorescence, 3T3-L1 adipocytes, 24 h, 100 nL compound, profiling panel (AID 1168). The note with it: JC-1 mitochondrial fluorescence, higher = more signal, called active from +8 up or from −8 down.
The nature of experiment [8]: JC-1 mitochondrial signal, unstimulated myeloma cells – cell-based, JC-1 fluorescence, RPMI8226, 24 h, 100 nL compound, profiling panel (AID 1169). To be noted: JC-1 mitochondrial potential fluorescence, higher = more signal.
A short description of experiment [9]: JC-1 mitochondrial signal, unstimulated MM1S myeloma – cell-based, JC-1 fluorescence, 24 h, 100 nL compound, profiling panel (AID 1170). To be noted: MM1S mitochondrial potential, higher = more signal.
Experiment [10] can be described thus: resazurin metabolic signal in A549 cells – cell-based, resazurin fluorescence, 24 h, PK04 Diversity Set, profiling panel (AID 1171). The note with it: A549 viability, higher = more signal, called active from +8 up or from −8 down.
Note: test concentration not given here.

`CN1C(=O)C2C=CC(C(O)C3=C[C@H]4C[C@@H](C3)C4(C)C)N(Nc3ccc([N+](=O)[O-])cc3[N+](=O)[O-])C2C1=O` (stereo not given in full): the z-score in experiment [1] was 0.895; in [2], -0.535; in experiment [3], 0.436; in experiment [4], 0.017; in experiment [5], -0.481; in [6] it was -0.661. In addition, the z-score in experiment [7] is -1.35 (inactive); in [8] it was -0.46; in experiment [9] it was -1.1; in experiment [10], -0.227 (inactive).
`O=C1O[C@H](c2ccccc2)[C@H](c2ccccc2)N2[C@H]1[C@@H](C(=O)Nc1nc3ccccc3s1)[C@]1(C(=O)Nc3ccc(C#CC4=CCCCC4)cc31)[C@H]2c1ccc(OCCO)cc1`: the z-score in experiment [1] was -0.641; in experiment [2], 1.07; in experiment [3], -0.819; in [4] it was -1.69; in [5], -1.7; in experiment [6] it was -3.34. Also, the z-score in experiment [7] was 0.256 (inactive); in experiment [8], -1.07; in experiment [9], -1.8; in experiment [10] it was 0.18 (inactive).
Consider `C=CCNC(=O)[C@@H]1[C@H]2C(=O)O[C@H](c3ccccc3)[C@H](c3ccccc3)N2[C@H](c2ccccc2OCCO)[C@@]12C(=O)N(C(=O)OCCOC)c1ccc(C#CCC(C(=O)OC)C(=O)OC)cc12`, for which the z-score in experiment [1] was 0.136; in [2] it was -0.609; in [3], -0.592; in experiment [4], -0.794; in experiment [5] it was -1.57; in [6], 0.408. Also, the z-score in experiment [7] is 0.618 (inactive); in [8], -0.802; in experiment [9], -1.35; in experiment [10], 1.31 (inactive).
With `C=CC[C@@]1(C(N)=O)N=C(c2ccc(OCCCO)cc2)O[C@@H]1c1ccccc1N=[N+]=[N-]`, the z-score in experiment [1] was 1.38; in experiment [2] it was 1.01; in [3], 0.314; in [4], -0.35; in [5] it was -0.0394; in experiment [6], -0.00877. Further, the z-score in experiment [7] is 0.875 (inactive); in [8], -0.327; in experiment [9], 0.759; in experiment [10], 1.02 (inactive).
On to `C=CC[C@@]1(C(=O)NCc2ccccc2)N=C(c2ccc(OCCCO)cc2)O[C@@H]1c1ccccc1CN=[N+]=[N-]`, for which the z-score in experiment [1] is -0.651; in experiment [2], 0.115; in [3], -1.09; in experiment [4] it was -1.84; in [5], -3; in experiment [6], -0.675. Besides, the z-score is -1.85 (inactive) in experiment [7], -0.979 in experiment [8], -0.975 in experiment [9] and -1.23 (inactive) in [10].
Turning to `COc1ccc([Si](C)(C)[C@H]2[C@H](CC(=O)N3CCC[C@H]3CO)O[C@@]3(C(=O)N(c4ccccc4)c4ccccc43)[C@@H]2C)cc1`, the z-score in experiment [1] is 1.35; in [2] it was 0.42; in experiment [3], 0.628; in [4], 1.63; in experiment [5], 0.912; in experiment [6] it was 2.53. In addition, the z-score in experiment [7] was -0.667 (inactive); in experiment [8] it was 0.421; in [9], -0.947; in [10], 1.63 (inactive).
As to `COC(=O)[C@@]1(Cc2ccc(OC)cc2)[C@H]2c3cc(C(=O)N4CCCC4)n(CCN4CCOCC4)c3C[C@H]2CN1C(=O)c1ccccc1`, the z-score in experiment [1] was -1.35; in [2] it was 0.077; in experiment [3], 0.707; in experiment [4], 0.847; in experiment [5], -1.16; in [6], 2.52. Moreover, the z-score in experiment [7] was 0.642 (inactive); in experiment [8], 0.28; in [9], -0.936; in experiment [10] it was 0.0452 (inactive).
Turning to `O=C1O[C@@H](c2ccccc2)[C@@H](c2ccccc2)N2[C@@H](c3ccccc3OCCO)[C@]3(C(=O)Nc4ccc(C#CC5(O)CCCCCC5)cc43)[C@@H](C(=O)NC[C@H](O)c3ccccc3)[C@H]12`, the z-score is -0.724 in [1]; 0.737 in experiment [2]; -3.6 in [3]; -3.31 in [4]; -4.17 in experiment [5]; -1.14 in experiment [6]. The z-score in experiment [7] is 0.986 (inactive); in experiment [8], -0.935; in experiment [9], -1.98; in experiment [10], -2.91 (inactive).
In the case of `Cc1ccc(S[C@]2(C(=O)NCCCN(C)C)CC(=O)N(C(C)C)[C@@H]2c2ccc(CO)cc2I)cc1`, the z-score is 2.16 in experiment [1]; -0.054 in experiment [2]; 0.498 in experiment [3]; -3.07 in experiment [4]; -1.37 in experiment [5]; 2.47 in experiment [6]. Besides, the z-score in experiment [7] was 1.06 (inactive); in experiment [8], -0.423; in experiment [9], -2.32; in [10] it was 0.505 (inactive).
For `C=CCNC(=O)[C@H]1[C@@H]2C(=O)O[C@@H](c3ccccc3)[C@@H](c3ccccc3)N2[C@@H](c2ccc(O)cc2)[C@]12C(=O)Nc1ccc(C#Cc3ccc(OC)cc3)cc12`, the z-score in experiment [1] was -1.06; in experiment [2] it was 0.205; in experiment [3], -1.78; in experiment [4], -2.37; in [5] it was -4.35; in [6], -0.385. In addition, the z-score in [7] is -0.0338 (inactive); in [8] it was -1.22; in experiment [9] it was -0.614; in [10], -0.989 (inactive).
As to `O=C(CS)NCCCCCNC(=O)[C@H]1C[C@H]2C(=O)N[C@@H](Cc3ccccc3)C(=O)N2[C@H]1c1cccc(OCCO)c1`, the z-score in experiment [1] is 0.917; in experiment [2], -0.0063; in [3], 0.585; in experiment [4], 0.898; in experiment [5], -0.156; in [6], 1.3. Moreover, the z-score in experiment [7] is -0.0668 (inactive); in experiment [8] it was -0.736; in [9] it was -0.256; in experiment [10], 0.363 (inactive).
Regarding `C=CCC(OC(C)=O)[C@@H]1[C@@H](N(Cc2cc3ccccc3o2)C(=O)c2cccc3ccccc23)c2cc(OCCCO)ccc2N1C(=O)Cc1ccc(OC)cc1` (stereo not given in full), the z-score is 0.323 in experiment [1]; 1.28 in experiment [2]; 0.222 in experiment [3]; 0.381 in experiment [4]; -1.05 in experiment [5]; 2.46 in [6]. The z-score in [7] is -0.0309 (inactive); in [8], 0.181; in experiment [9], 0.177; in experiment [10] it was -1.38 (inactive).
With `Cc1ccc(N2C(=O)c3ccccc3[C@@H](C(=O)NC(C)C)[C@@H]2c2ccc(CO)cc2)nc1`, the z-score in experiment [1] was -0.749; in [2], -0.0953; in experiment [3], -0.617; in experiment [4], 0.385; in experiment [5] it was -0.526; in experiment [6], 0.199. Moreover, the z-score in [7] is -0.286 (inactive); in experiment [8] it was 0.918; in [9], -0.67; in [10], 2.16 (inactive).
As to `C=CCN1Cc2ccccc2C[C@@]2(COC(c3ccc(OCCCO)cc3)=N2)C1=O`, the z-score in experiment [1] was 0.386; in experiment [2] it was 0.72; in [3] it was 0.741; in experiment [4] it was -3.59; in [5], -2.52; in experiment [6], 1.32. The z-score is 0.94 (inactive) in [7], -0.988 in [8], -2.19 in [9] and -1.56 (inactive) in [10].
On to `CC(C)(C)OC(=O)CC[C@@]1(C(=O)N2CCOCC2)N=C(c2ccc(OCCCO)cc2)O[C@@H]1c1ccccc1N=[N+]=[N-]`, for which the z-score was 0.962 in [1]; 0.122 in experiment [2]; 0.169 in experiment [3]; -0.49 in experiment [4]; 0.338 in experiment [5]; 2.09 in experiment [6]. For the same compound, the z-score in experiment [7] was 5.5 (inactive); in [8], -0.499; in [9], -1.03; in [10], 0.716 (inactive).
Take `CC(C)N1C(=O)c2ccccc2[C@](C)(C(=O)NC2CC2)[C@@H]1c1ccc(CO)cc1`: the z-score was -0.778 in experiment [1]; -0.415 in experiment [2]; 0.176 in experiment [3]; 0.0418 in [4]; 0.27 in [5]; 1.57 in experiment [6]. The z-score in [7] is 0.343 (inactive); in experiment [8], 0.747; in [9] it was -0.847; in experiment [10], 0.688 (inactive).
